Data taken from the supplement of paper PMC3545927.
Some of the results follow. How many sequences the whole screen found active is unknown.

Target: furin, P09958
Test: furin cleavage Z-score vs untreated control; higher = more cleavage, active = 3.5 or more, inactive = 1 or less, 8 variable residues between constant flanks
How it was run: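 Magnetic beads held 8-mer peptides by the N-terminus, each fused to a cDNA oligonucleotide, and purified furin was added for 7.5, 15 or 30 min. Released DNA was sequenced after PCR adapter tagging. The cleavage Z-score is the log count relative to furin-free reactions, lowess-adjusted and divided by median absolute deviation.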
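Also: purified furin at 1:10 enzyme:substrate in 50 mM HEPES pH 7.5.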

Chain of furin, P09958 (P09958 whole entry): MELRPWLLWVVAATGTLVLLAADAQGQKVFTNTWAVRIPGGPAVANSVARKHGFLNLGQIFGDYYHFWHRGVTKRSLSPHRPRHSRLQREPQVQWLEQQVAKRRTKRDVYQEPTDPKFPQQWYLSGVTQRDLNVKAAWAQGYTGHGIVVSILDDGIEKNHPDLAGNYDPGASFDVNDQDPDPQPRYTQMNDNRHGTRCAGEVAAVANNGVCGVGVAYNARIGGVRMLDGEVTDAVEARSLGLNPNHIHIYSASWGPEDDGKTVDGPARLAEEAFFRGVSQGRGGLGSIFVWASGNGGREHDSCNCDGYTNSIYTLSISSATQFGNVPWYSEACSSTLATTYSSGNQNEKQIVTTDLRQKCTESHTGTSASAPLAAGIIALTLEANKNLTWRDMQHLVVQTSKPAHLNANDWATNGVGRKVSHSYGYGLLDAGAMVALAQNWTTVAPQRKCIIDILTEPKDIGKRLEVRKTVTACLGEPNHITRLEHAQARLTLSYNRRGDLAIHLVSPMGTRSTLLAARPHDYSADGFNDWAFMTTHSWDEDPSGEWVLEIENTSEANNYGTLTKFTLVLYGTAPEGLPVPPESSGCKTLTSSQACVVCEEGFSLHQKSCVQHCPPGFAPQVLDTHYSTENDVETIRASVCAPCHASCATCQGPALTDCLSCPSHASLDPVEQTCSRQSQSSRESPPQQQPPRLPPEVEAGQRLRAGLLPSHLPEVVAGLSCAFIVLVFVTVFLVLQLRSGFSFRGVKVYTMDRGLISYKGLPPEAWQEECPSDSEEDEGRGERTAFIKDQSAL

Row | Sequence | furin cleavage Z-score (7.5 min) | furin cleavage Z-score (15 min) | furin cleavage Z-score (30 min)
1 | CAMEECSAHLAGNASASA [HC1723] | 1.16 | 1.94 | 0.224 (inactive)
2 | CAANHDSPDAAGNASASA [HC1269] | -0.381 (inactive) | 0.0398 (inactive) | -1.93 (inactive)
3 | CAEVVTWTWVAGNASASA [HC147] | 0.828 (inactive) | 0.782 (inactive) | -0.799 (inactive)
4 | CAAEGWWARSAGNASASA [FS-394] | 0.0718 (inactive) | 0.063 (inactive) | -0.127 (inactive)
5 | CANLGRLYRSAGNASASA [FS-1546] | 1.72 | 0.0213 (inactive) | 0.362 (inactive)
6 | CAAPQRLPRSAGNASASA [FS-1305] | 5.56 (active) | 4.41 (active) | 3.78 (active)
7 | CAESRRLPRSAGNASASA [FS-1321] | 4.7 (active) | 3.1 | 2.83
8 | CAAPARWPRSAGNASASA [FS-974] | 8.41 (active) | 5.86 (active) | 6.73 (active)
9 | CAKQRRLPRSAGNASASA [FS-678] | 5.31 (active) | 3.74 (active) | 3.02
10 | CAESSRLLRSAGNASASA [FS-994] | -0.56 (inactive) | -0.471 (inactive) | -0.146 (inactive)
11 | CATPGCVPCVAGNASASA [HC272] | -0.91 (inactive) | 0.456 (inactive) | 0.199 (inactive)
12 | CAHHQRPKRYAGNASASA [FS-792] | 8.28 (active) | 9.17 (active) | 7.59 (active)
13 | CAILNRPKRYAGNASASA [FS-666] | 4.17 (active) | 4.91 (active) | 4.53 (active)
14 | CATWAQPGYPAGNASASA [HC198] | -0.244 (inactive) | 0.873 (inactive) | -0.438 (inactive)
15 | CAWWARSVGGAGNASASA [FS-2116] | 0.297 (inactive) | 0.813 (inactive) | 1.73
16 | CARNKRSHSGAGNASASA [FS-1758] | 5.74 (active) | 8.23 (active) | 6.55 (active)
17 | CARNKKQNSQAGNASASA [FS-2282] | 1.09 | -0.5 (inactive) | -0.768 (inactive)
18 | CARNKRSTQIAGNASASA [FS-1911] | 10.5 (active) | 12.3 (active) | 10.9 (active)
19 | CAEVVTSTMVAGNASASA [HC2226] | 1.1 | 0.363 (inactive) | 1.25
20 | CAFRKRSHSKAGNASASA [FS-2120] | -0.356 (inactive) | -1.2 (inactive) | -1.04 (inactive)
21 | CARNKRDTMVAGNASASA [FS-1862] | 12.3 (active) | 13.2 (active) | 10.9 (active)
22 | CARNKKSIAVAGNASASA [FS-2434] | -0.82 (inactive) | 0.605 (inactive) | 1.7

Row | Sequence | furin cleavage Z-score (7.5 min) | furin cleavage Z-score (15 min) | furin cleavage Z-score (30 min)
23 | CARNKRSKSNAGNASASA [FS-2729] | 7.79 (active) | 9.35 (active) | 7.37 (active)
24 | CARNKRFYGGAGNASASA [FS-1910] | 0.307 (inactive) | 0.312 (inactive) | 2.91
25 | CARNKKSKMDAGNASASA [FS-2497] | -0.56 (inactive) | -0.669 (inactive) | -0.939 (inactive)
26 | CARNKRPTFLAGNASASA [FS-3008] | -0.0512 (inactive) | 0.819 (inactive) | -0.221 (inactive)
27 | CAVFCCSMSYAGNASASA [HC2007] | -1.31 (inactive) | -1.48 (inactive) | -0.762 (inactive)
28 | CAPTPCSGSWAGNASASA [HC1839] | -0.934 (inactive) | -0.739 (inactive) | -1.08 (inactive)
29 | CACRPLTDFDAGNASASA [HC390] | -1.1 (inactive) | 0.259 (inactive) | -1.94 (inactive)
30 | CANVPCHRPSAGNASASA [HC2321] | 0.0675 (inactive) | 0.859 (inactive) | 1.03
31 | CALNTGWLAGAGNASASA [HC377] | -0.173 (inactive) | -0.464 (inactive) | 0.636 (inactive)
32 | CASTPCSAKLAGNASASA [HC2554] | 0.275 (inactive) | 1.72 | 1.78
33 | CANAASLAGTAGNASASA [HC538] | 0.915 (inactive) | 0.0856 (inactive) | 0.369 (inactive)
34 | CAVIVGRVVLAGNASASA [HC1001] | -0.946 (inactive) | -1.25 (inactive) | -0.791 (inactive)
35 | CAFPNRDQRDAGNASASA [FS-652] | -0.191 (inactive) | -0.415 (inactive) | -0.133 (inactive)
36 | CALPVWARPDAGNASASA [HC1303] | -0.876 (inactive) | -0.333 (inactive) | -0.285 (inactive)
37 | CAKPMRQQRDAGNASASA [FS-343] | 5.15 (active) | 5.86 (active) | 7.03 (active)
38 | CALRRRGPGKAGNASASA [FS-2124] | -0.105 (inactive) | -1.37 (inactive) | -1.45 (inactive)
39 | CALRRRCQRDAGNASASA [FS-459] | 9.61 (active) | 9.12 (active) | 7.39 (active)
40 | CALRRVLRRDAGNASASA [FS-56] | 4.93 (active) | 4.47 (active) | 5.29 (active)
41 | CATKRRNQRDAGNASASA [FS-509] | 9.77 (active) | 11 (active) | 8.15 (active)
42 | CATTFCSGSWAGNASASA [HC1867] | 0.273 (inactive) | 0.134 (inactive) | -0.205 (inactive)
43 | CALTTSQTLLAGNASASA [HC1061] | -1.15 (inactive) | 0.0331 (inactive) | 0.232 (inactive)
